From PubChem BioAssay (NCI)
This is part of a sample that, as a whole, favours compounds with a hit. Of some 79,000 tested, about 15% had one in any assay. A number with no mark means an inactive call. Active and inactive are the calls of the source. No stated cut-off is given here; in the data, active means growth inhibition above about 70%; inactive means the rest.

Experiments:
[1] = NCI Yeast Anticancer Drug Screen. Data for the rad50 strain (AID 155);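 further: 0% = growth of vehicle-only cultures of the same strain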; conditions: S. cerevisiae rad50 strain growth inhibition; at 50.0 µM; stronger effect = higher value
In short: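 A DNA repair-deficient yeast mutant serves as the test organism; compound-induced growth inhibition is calculated against vehicle-treated cells.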

[2] = NCI Yeast Anticancer Drug Screen. Data for the mec2-1 strain (AID 157); conditions: S. cerevisiae mec2-1 strain, at 50.0 µM, stronger effect = higher value
In short: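 Mutant yeast (mec2-1) grown with compound; growth inhibition relative to vehicle control reported.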

[3] = NCI Yeast Anticancer Drug Screen. Data for the sgs1 mgt1 strain (AID 161);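 further: 0% = growth of cultures given vehicle only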; conditions: S. cerevisiae sgs1 mgt1 strain, at 50.0 µM, stronger effect = higher value
In short: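 Compounds are added to genetically altered yeast, and growth is compared with cultures given vehicle alone to give percent inhibition.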

[4] = NCI Yeast Anticancer Drug Screen. Data for the cln2 rad14 strain (AID 165);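 further: 0% = growth equal to vehicle treated cultures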; conditions: S. cerevisiae cln2 rad14 strain, at 50.0 µM, stronger effect = higher value
In short: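 Readout is yeast growth inhibition versus vehicle-treated controls, using a strain with cln2 and rad14 alterations exposed to compound.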

[5] = NCI Yeast Anticancer Drug Screen. Data for the bub3 strain (AID 167); conditions: S. cerevisiae bub3 mutant strain, at 50.0 µM, stronger effect = higher value
In short: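 Inhibition values come from growth of compound-treated mutant yeast normalised to vehicle-treated controls.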

[6] = NCI Yeast Anticancer Drug Screen. Data for the mlh1 rad18 strain (AID 175); conditions: S. cerevisiae mlh1 rad18 strain growth inhibition; at 50.0 µM; stronger effect = higher value
In short: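 Genetically defined yeast (DNA repair-deficient) exposed to compounds; growth inhibition determined relative to vehicle.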

Row | Structure (SMILES) | growth inhibition [1] | growth inhibition [2] | growth inhibition [3] | growth inhibition [4] | growth inhibition [5] | growth inhibition [6]
1 | CCC(C)CCC(=O)OCC(=O)c1ccc(-c2ccccc2)cc1 (stereo unspecified) | 13.7% | -18.9% | 14.8% | -13.5% | 7% | 5.75%
2 | CCOC(=O)C(=Cn1ccc(=O)[nH]c1=S)C(=O)OCC | -4.6% | -31.1% | -23.9% | 9.35% | -11.6% | -10.3%
3 | COc1c(NC(=O)CC(C)=O)cccc1NC(=O)CC(C)=O | -1.2% | 14.4% | -2.05% | 7.95% | -8.25% | -11.3%
4 | CCOC(=O)c1ccc(-c2cccs2)[nH]1 | -35.3% | -1.25% | 3.95% | -1.25% | 27% | -11.9%
5 | CC1CC12OC(=O)N(c1cc(Cl)cc(Cl)c1)C2=O (stereo unspecified) | 1.7% | 8.9% | 14.3% | 35.1% | -2.05% | 16.6%
6 | Cc1cc(C(N)=O)c2ccccc2n1 | -11% | -47.2% | -15.7% | 11.4% | -34.4% | -6.25%
7 | O=C(Nc1ccccc1Cl)Nc1ccccc1Br | 16.8% | 11.7% | 14.7% | 12.2% | 6.8% | -17.3%
8 | CCC(C)(O)c1cn(-c2cccc(S(=O)(=O)O)c2)nn1 (stereo unspecified) | -9.3% | -10.2% | -8.05% | 5.95% | -8.65% | -8.35%
9 | O=c1ccc2ccc(O)cc2o1 | -1.45% | -6.7% | 0.9% | 2.05% | -4.65% | -11.8%
10 | COC(=O)c1cc2ccc1OCC#CC#CCOc1ccc(cc1C(=O)OC)OCC#CC#CCO2 | -1.9% | 5.5% | 7.35% | 5.75% | -0.7% | 19.2%
11 | COc1cc(/C=N/NC(=O)Cc2cccc3ccccc23)ccc1O | 21.1% | 9.5% | 3.05% | -5.3% | 39.4% | 8.8%
12 | CC1=CC(=O)N2[C@H](OC[C@@H]2C(C)C)O1 | 6.4% | -2.35% | 2.15% | 14.7% | -20.2% | 9.5%
13 | CCCNC(=O)N(CCC)S(=O)(=O)c1ccc(Cl)cc1 | -6.85% | 8.45% | 12.3% | 24.6% | 22.7% | 25.6%
14 | O=C(Nc1ccccc1)c1ccc2ccccc2n1 | -12.7% | -31% | -22.1% | -10.1% | 10.6% | 6.75%
15 | O=CC(=O)c1ccc(Cl)cc1 | 1.9% | 5.5% | 8.4% | 31.1% | -9.5% | 14.8%
16 | COc1cccc2c1N=c1c(Cl)c3c(c(Cl)c1O2)=Nc1c(OC)cccc1O3 | -17.9% | -1.45% | -0.25% | -13.9% | -8.5% | -20.4%
17 | CC(CN(C)C)Oc1ccc2c(c1)C(=O)C(C)C2 (stereo unspecified) | -25.6% | -5.25% | 4.85% | -28.9% | 22.1% | -22.6%
18 | Cc1ccc(C(=O)CC2(O)C(=O)Nc3ccccc32)cc1 (stereo unspecified) | 25.4% | 17.4% | 22.4% | 16.9% | 14.3% | 20.9%
19 | CC1CC=CCC1(C(=O)O)C(=O)O (stereo unspecified) | 0.6% | 10.1% | -10.2% | -2.05% | -21.6% | -24.1%
20 | COC(=O)CCCCCN1C(=O)c2cccc([N+](=O)[O-])c2C1=O | 20.6% | 7.2% | 15.6% | 20.9% | 15.2% | 20.6%
21 | CC(C)c1ccc(C(C)(C)O)cc1 | 4.75% | 15.7% | -19.8% | -7.8% | -6.8% | -17.6%

Row | Structure (SMILES) | growth inhibition [1] | growth inhibition [2] | growth inhibition [3] | growth inhibition [4] | growth inhibition [5] | growth inhibition [6]
22 | O=C1CCCc2ccc([N+](=O)[O-])cc21 | -3.35% | -54.7% | -17.2% | 18.6% | -11.8% | 23.1%
23 | CCc1cccc(C)c1NC(=O)C(=O)CC(=O)CS(=O)(=O)c1ccc(C)cc1 | -13.4% | -15.2% | -6% | -0.8% | -8.8% | 12.5%
24 | Cc1[nH]c2ccccc2c1C(=O)Cc1ccc(Cl)cc1Cl | -3.6% | 31.8% | 32.2% | -4.35% | 23.8% | 33.4%
25 | COc1ccc2c(c1)CC1(CC2)NCC(=O)NC1=O (stereo unspecified) | 7.9% | 15.6% | -11.8% | -2% | 5.8% | 12.4%
26 | C=CCOc1cc2c(cc1C(C)c1ccc(OC)cc1)OCO2 (stereo unspecified) | 12.3% | 0.75% | 5.95% | -10.3% | 14.5% | -0.6%
27 | O=C(NCc1cccnc1)Nc1cccc2c(NC(=O)NCc3cccnc3)cccc12 | -17.1% | -6.3% | 5.8% | 14.5% | -0.05% | 13.9%
28 | CCOC(=O)c1c([N+](=O)[O-])cnn1C1OC(COC(C)=O)C(OC(C)=O)C1OC(C)=O (stereo unspecified) | 6.4% | -2% | 4.6% | 15.2% | 7.9% | 6.85%
29 | COc1ccc(NC(=O)Oc2ccc(C#N)cc2)cc1 | -1.3% | -16.1% | 5.5% | 8.3% | 10.4% | -1.55%
30 | O=C(O)C1Cc2c([nH]c3ccccc23)C(CCCCO)N1 (stereo unspecified) | -31.6% | -7.85% | -15.9% | -15.4% | -26.4% | -11.3%
31 | CN(C)N=Nc1c(Cl)cccc1Cl | 3.35% | 26.7% | -6.6% | -13% | 2.35% | 7.75%
32 | CCOC(=O)CCCCCC(C(=O)OCC)c1nc2ccccc2[nH]c1=O (stereo unspecified) | -14.4% | 0.4% | 10.9% | -5.1% | 11.1% | 8.55%
33 | Cc1ccc(CNC2=C(Cl)C(=O)c3ccccc3C2=O)cc1C | 96.9% (active) | 98.2% (active) | 97.2% (active) | 97.2% (active) | 98% (active) | 97.2% (active)
34 | Nc1nc2ncc(=O)[nH]c2c(=O)[nH]1 | -35.1% | -4.2% | -8.55% | -31.3% | 20.3% | -8.4%
35 | CC(=O)Nc1ccc(S(=O)(=O)NC2(C)C(=O)N(C)C(=O)N(C)C2=O)cc1 | 32.2% | 15.2% | 14.2% | 17.5% | 3.15% | 27.7%
36 | CC(C)Cn1cnc2c(Cl)nc3ccccc3c21 | -38.5% | 20.4% | 23.4% | 0.25% | 33.5% | -11.8%
37 | Nc1nc(N)c2c(n1)CCC(CNc1ccc(C(=O)NC(CCC(=O)O)C(=O)O)cc1)C2 (stereo unspecified) | 23.6% | 30.6% | 38.3% | 40.2% | -3.8% | 29.7%
38 | CNc1nc(SC)nc2[nH]ncc12 | 7.1% | -9.2% | 2.45% | -3.2% | 23% | 2.05%
39 | O=[N+]([O-])[C@@H]1C[C@@H]2C=C[C@H]1CC2 | 10.1% | 0.2% | 2.6% | -1.3% | 0.3% | 0.15%
40 | CCN1CCCC(Nc2cc(C)nc(/N=C(\N)Nc3ccc(Cl)c(Cl)c3)n2)C1 (stereo unspecified) | 97.2% (active) | 98% (active) | 98.4% (active) | 87.3% (active) | 96.1% (active) | 98% (active)
41 | COc1c2c(c(OC)c(C(C)=O)c1OC(=O)c1ccccc1)CCO2 | 1% | -14.4% | 11.4% | 11.8% | 0.05% | 15.6%
